These results are taken from the supplement of paper PMC10720658.

Structures are written as SMILES. ± gives the standard deviation of the averaged measurements.

The assay has as its system AEK1 (Tb927.3.2440). Briefly: percent reduction in TR-FRET probe signal relative to DMSO control; higher = stronger displacement of ATP-site probe (binding). Conditions: 1 µM; incubation time 1 h. (Time-resolved FRET reads energy transfer from a long-lived donor to a nearby acceptor.)
`Cc1ccc(C(=O)Nc2ccc(CN3CCN(C)CC3)c(C(F)(F)F)c2)cc1C#Cc1cnc2[nH]ncc2c1`: the “percent reduction in TR-FRET probe signal” value (from here on “percent reduction”) was 29.4 ± 11%.
In the case of `CS(=O)(=O)O.O=C(Nc1cccc(Cl)c1)Nc1ncc(CCNc2ncnc3ccsc23)s1` [SNS-314 Mesylate], the “percent reduction” value was determined as 0.813 ± 5%.
As to `COc1ccc2c(c1)c(C1=C(c3c[nH]c4ccccc34)C(=O)NC1=O)cn2CCCN(C)C`, the “percent reduction” value turned out to be 4.65 ± 14%.
In the case of `Oc1cc(O)cc(/C=C/c2ccc(O)c(O)c2)c1` [Piceatannol], the “percent reduction” value is 44.1 ± 8%.
For the compound `NC[C@@](O)(c1ccc(Cl)cc1)c1ccc(-c2cn[nH]c2)cc1`, the “percent reduction” value was 11 ± 16%.
In the case of `CS(=O)(=O)CCNCc1ccc(-c2ccc3ncnc(Nc4ccc(OCc5cccc(F)c5)c(Cl)c4)c3c2)o1.Cc1ccc(S(=O)(=O)O)cc1.Cc1ccc(S(=O)(=O)O)cc1`, the “percent reduction” value stood at 19.5 ± 21%.
Turning to `COc1cc2nccc(Oc3ccc(NC(=O)C4(C(=O)Nc5ccc(F)cc5)CC4)cc3)c2cc1OC.O=C(O)C[C@H](O)C(=O)O` [Cabozantinib malate (XL184)], the “percent reduction” value turned out to be 4.34 ± 3.9%.
As for `COc1cccc(-c2cc(=O)c3ccccc3o2)c1N`, the “percent reduction” value was -1.76 ± 8%.
Then `CC(=O)c1c(C)c2cnc(Nc3ccc(N4CCNCC4)cn3)nc2n(C2CCCC2)c1=O.Cl`, with -16.8 ± 5.1%; and `CN1CCN(c2cccc(Nc3nc4c(-c5ccc(S(C)(=O)=O)cc5)cccn4n3)c2)CC1`, with 7.3 ± 6.6%; and `CNC(=O)c1ccc(C)c(-n2c(C)cc(OCc3ccc(F)cc3F)c(Br)c2=O)c1`, with -1.42 ± 7.4%.
Take `Cn1cc(-c2ccc3ncc(Cc4ccc5ncccc5c4)n3n2)cn1`: the “percent reduction” value stood at 4.34 ± 8.7%.
Under `COc1cccc2cc(-c3nc([C@H]4CC[C@H](C(=O)O)CC4)n4ncnc(N)c34)[nH]c12` stands -0.417 ± 9.2%; under `CCN(CC)CCNC(=O)c1c(C)[nH]c(/C=C2\C(=O)Nc3ccc(F)cc32)c1C.O=C(O)C[C@H](O)C(=O)O` [Sunitinib Malate], 14.7 ± 14%; under `CO[C@H]1C[C@@H]2CC[C@@H](C)[C@@](O)(O2)C(=O)C(=O)N2CCCC[C@H]2C(=O)O[C@H]([C@H](C)C[C@@H]2CC[C@@H](OP(C)(C)=O)[C@H](OC)C2)CC(=O)[C@H](C)/C=C(\C)[C@@H](O)[C@@H](OC)C(=O)[C@H](C)C[C@H](C)/C=C/C=C/C=C/1C` [Ridaforolimus (Deforolimus, MK-8669)], 1.74 ± 22%.
Then `O=c1ncn2nc(Sc3ccc(F)cc3F)ccc2c1-c1c(Cl)cccc1Cl`, with 9.39 ± 14%.
For the compound `C[C@@H]1COCCN1c1cc(C2(S(C)(=N)=O)CC2)nc(-c2ccnc3[nH]ccc23)n1` (some centres undefined), the “percent reduction” value turned out to be 8.44 ± 6%.
Under `O=C1NC(=O)/C(=C/c2ccc(-c3ccc(F)cc3O)o2)S1` stands 16 ± 24%; under `O=C(NCc1cccc(O)c1)Nc1nc(-c2ccncc2)cs1`, -10 ± 8.6%; under `O=C(O)c1ccc(Nc2ncc3c(n2)-c2ccc(Cl)cc2C(c2c(F)cccc2F)=NC3)cc1`, -4.14 ± 5.4%.
`Cc1cc(Nc2ncc3c(n2)N(C)C(=O)N(c2cc(NC(=O)c4cccc(C(F)(F)F)c4)ccc2C)C3)n(C)n1`: the “percent reduction” value is 5.55 ± 14%.
With `COc1ccc(-c2ccc3ncc4c(c3c2)n(-c2ccc(N3CCNCC3)c(C(F)(F)F)c2)c(=O)n4C)cn1.O=C(O)/C=C\C(=O)O`, the “percent reduction” value was -5.09 ± 8.7%.
Regarding `O=C(c1ccc(/C=C/c2n[nH]c3ccccc23)cc1)N1CCNCC1`, the “percent reduction” value was determined as 51.6 ± 14%.
Turning to `O=c1cc(N2CCOCC2)oc2c(-c3ccccc3)cccc12`, the “percent reduction” value is -4.66 ± 9.2%.
In the case of `CO[C@H]1C[C@@H]2CC[C@@H](C)[C@@](O)(O2)C(=O)C(=O)N2CCCC[C@H]2C(=O)O[C@H]([C@H](C)C[C@@H]2CC[C@@H](OC(=O)C(C)(CO)CO)[C@H](OC)C2)CC(=O)[C@H](C)/C=C(\C)[C@@H](O)[C@@H](OC)C(=O)[C@H](C)C[C@H](C)/C=C/C=C/C=C/1C`, the “percent reduction” value was determined as 2.13 ± 12%.
Consider `CS(=O)(=O)N1CCc2c(-c3cnc(N)nc3)nc(N3CCOCC3)nc21`, for which the “percent reduction” value is -5.47 ± 9.1%.
For the compound `Cn1cc(C2=C(c3ccc(Cl)cc3Cl)C(=O)NC2=O)c2ccccc21`, the “percent reduction” value is -6.53 ± 5.3%.
In the case of `O=C(Nc1nc2cccc(-c3ccc(CN4CCS(=O)(=O)CC4)cc3)n2n1)C1CC1` [Filgotinib (GLPG0634)], the “percent reduction” value came out at 9.11 ± 14%.
Under `O=c1cc(-c2cccc3c2Sc2ccccc2S3)oc(N2CCOCC2)c1` stands -8.85 ± 7.2%.
